Assay outcomes from PubChem.
A selection: hits, their analogues and other compounds. The true share with any hit is near 6.9%.
Giardia killer: Small Molecules that selectively kill Giardia lamblia: qHTS | Giardia lamblia trophozoite viability | activity change, % at 7.66 µM, hits read low | 340,000 compounds, 0.15% hits | AID 540267, 2011; in the data active means activity change below about -80%; inconclusive means between about -30% and that limit;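 further: parasites exposed to compound for two days anaerobically before the ATP read; on the % scale 0 is the no-effect control and ±100 the full control effect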
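Killing of trophozoites was scored by loss of ATP luminescence after a 48 hrs anaerobic exposure to compounds at 37 deg C, using 100 cells per well.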
IL-1B inflam inh: qHTS for Inhibitors of Inflammasome Signaling: IL-1-beta AlphaLISA Primary Screen; THP-1 LPS/ATP IL-1B secretion, AlphaLISA, 16 h; hits give low values; activity change, % at 57.5 µM; 360,000 compounds, 4.7% hits; in the data active means activity change below about -50%; inconclusive means mostly about -30% to -49%; further: on the % scale 0 is the no-effect control and ±100 the full control effect
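Secreted IL-1B measured by AlphaLISA bead assay after 16 h compound exposure of THP-1 cells; compounds (final up to 57.5 uM) added 1 h before LPS (250 ng/mL) and ATP (1.25 mM) stimulation; lower signal means less secretion.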
SW480 rerep: A quantitative high throughput screen for small molecules that induce DNA re-replication in SW480 colon adenocarcinoma cells | SW480 DNA re-replication, Hoechst DNA content imaging, 48 h | Potency, µM (top dose mostly 46.1 µM), for inactives: at the highest dose re-replication activation, usual class: activators | 340,000 compounds, 1.8% hits | AID 624297, 2012; further: potency means the concentration at half of the fitted maximal effect; % of control where 0% means no effect; nearly all actives have a fitted effect of over 55% in size
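Hoechst fluorescence of nuclei (405 nm excitation, 500-530 nm emission) measured by plate-scanning imager after 48 hr compound exposure at 37 C; re-replication scored as increased number of nuclei with elevated intensity.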
MCF10A rereplic: A quantitative high throughput screen for small molecules that induce DNA re-replication in MCF 10a normal breast cells. Potency, µM (titrated, usually from 46.1 µM), inactives show at the highest dose activity, positive = re-replication, most hits filed as activators. 350,000 compounds, 2.9% hits. MCF 10A DNA re-replication, Hoechst nuclear intensity, 48 h; further: potency means the concentration at half of the fitted maximal effect; % of control where 0% means no effect; nearly all actives have a fitted effect of over 50% in size
Vif-A3F inh: qHTS for Inhibitors of Vif-A3F Interactions: qHTS | HeLa A3F-eYFP + Vif (tagged APOBEC3F with the HIV-1 protein that degrades it), YFP fluorescence increase | Potency, µM (highest dose often 46.1 µM), for inactives: top-dose activity, negative = active | 390,000 compounds, 0.2% hits | AID 602313, 2012; further: potency means the concentration at half of the fitted maximal effect; % of control where 0% means no effect; nearly all actives have a fitted effect of over 65% in size
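HeLa cells stably expressing A3F-eYFP plus Vif, plated and incubated overnight at 37 deg C, then exposed to compounds overnight at 37 deg C. Blocked degradation read as raised yellow fluorescence (Ex 488/Em 500-530).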
Vif-A3G inh: qHTS for Inhibitors of Vif-A3G Interactions: qHTS; DNA dC->dU-editing enzyme APOBEC-3G (Homo sapiens), Q9HC16; HeLa A3G-eYFP + Vif (tagged APOBEC3G with the HIV-1 protein that degrades it), YFP fluorescence, overnight; Potency, µM (highest dose often 46.1 µM), without a hit: at the top dose activity, negative = active, usual class: inhibitors; 410,000 compounds, 0.076% hits; AID 602310, 2012; further: potency means the concentration at half of the fitted maximal effect; on the % scale 0 is the no-effect control and ±100 the full control effect; nearly all actives have a fitted effect of over 60% in size
Target sequence (Q9HC16 whole entry, looked up): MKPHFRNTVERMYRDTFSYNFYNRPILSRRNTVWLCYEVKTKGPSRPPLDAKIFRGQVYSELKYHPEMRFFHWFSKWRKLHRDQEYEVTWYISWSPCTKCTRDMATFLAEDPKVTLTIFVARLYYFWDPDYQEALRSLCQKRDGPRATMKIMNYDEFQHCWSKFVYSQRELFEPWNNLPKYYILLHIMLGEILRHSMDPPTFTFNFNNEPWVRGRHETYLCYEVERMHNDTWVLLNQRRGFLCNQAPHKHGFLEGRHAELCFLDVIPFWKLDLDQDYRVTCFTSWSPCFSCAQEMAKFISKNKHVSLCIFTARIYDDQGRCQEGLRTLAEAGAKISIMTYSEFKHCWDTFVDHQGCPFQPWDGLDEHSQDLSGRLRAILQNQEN
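HeLa cells stably expressing Vif and C-terminally eYFP-tagged A3G, seeded overnight at 37 deg C, then exposed to compound by pintool overnight at 37 deg C. Rise in yellow fluorescence (Ex 488/Em 500-530, Acumen) marks blocked Vif-driven A3G degradation.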
Starred values were filed as active, the others as inactive; ? = inconclusive; . = no result given; [ ] = another dose, or the depositor's remark. Unless noted, the call rests on the fitted dose curve; in most records, active means well fitted curve in the direction sought with a large enough effect; inconclusive means small, poorly fitted or top-dose-only effect, or another doubt; inactive means no such curve, though single readings can be large; an effect the other way counts as inactive or inconclusive.

SMILES | Giardia killer | IL-1B inflam inh | SW480 rerep | MCF10A rereplic | Vif-A3F inh | Vif-A3G inh
O=C(CSc1nc(=O)n(CCN2CCOCC2)c2c1CCC2)Nc1ccc(Cl)c(Cl)c1 | . | . | . | . | 7% | 4%
Cc1ccc(/C=C/C(=O)N2CCN(c3ccc(F)cc3)CC2)o1 | 10 | 0 | -1% | ? | -6% | 0%
CCc1ccc(N2CC(C(=O)Nc3ccc(C)c(S(=O)(=O)N4CCOCC4)c3)CC2=O)cc1 (configuration not stated) | 18 | -5 | 0% | 1% | ? | 3%
c1cncc(CSc2ccc(-c3ccc4c(c3)OCO4)nn2)c1 | 6 | -51* | -94%[1.84 µM] | 2% | 0% | -10%
CCn1ncc(Br)c1C(=O)Nc1ccccc1C(F)(F)F | 2 | -7 | -22% | -22% | -7% | -7%
Cc1ccc(-c2cccc(C(=O)NCCc3ccccc3)n2)c2ccccc12 | 4 | -14 | ? | -3% | 4% | 4%
CN1CCN(C(=O)c2ccc3c(c2)N(Cc2ccc(Cl)cc2)C(=O)c2ccccc2S3(=O)=O)CC1 | . | . | . | . | -5% | 0%
O=C(CC1CC2CCC1C2)Nc1nc(-c2ccccn2)cs1 (configuration not stated) | 9 | 91 | 5% | ? | 13µM* | 1%
CCC(Sc1nnc2c(n1)[nH]c1ccccc12)C(=O)Nc1ccccc1OC (configuration not stated) | . | . | . | . | -2% | -2%
COc1cccc(CN(C(=O)COc2ccc(Cl)c(C)c2)C2CCS(=O)(=O)C2)c1 (configuration not stated) | . | . | . | . | 0% | -1%
CCn1ccnc1C(O)c1ccccc1OC (configuration not stated) | 10 | -9 | 18µM* | 13µM* | -3% | 4%
COc1ccc(CCNCC(=O)Nc2ccc(OC(F)(F)F)cc2)cc1OC | -10 | -21 | 10% | 23µM* | -5% | 3%
CCCn1c2ccccc2c2cnn(CC(=O)NCC3CCN(Cc4ccc(F)cc4)CC3)c(=O)c21 | . | . | . | . | -1% | 5%
COc1cc(-c2cc(C(=O)NCCc3ccc(S(N)(=O)=O)cc3)c3ccccc3n2)cc(OC)c1OC | 3 | -52* | -5% | -8% | -14% | -8%
C[C@H](O)CN(C)C | . | . | -11% | 0% | . | .
CCCCn1c(NC(=S)Nc2ccccc2)nc2ccccc21 | 15 | -106* | 16µM* | ? | -5% | -17%
COc1ccc(C(C(=O)NC2CCCCC2)N(C(=O)CCl)c2ccc(Cl)cc2)cc1 (configuration not stated) | 8 | -96* | ? | ? | 1% | 1%
Cc1cc(O)c(C(c2ccccc2)N2CCN(c3ccccc3)CC2)c(=O)n1Cc1ccco1 (configuration not stated) | . | . | . | . | -1% | -2%
COc1ccc(C#Cc2c(-c3ccccc3)n(C)c3ccccc23)cc1 | 7 | -5 | ? | ? | -9% | -30%
N=c1n(CCN2CCCCC2)c2ccccc2n1CC(O)COc1ccc(Cl)cc1Cl (configuration not stated) | . | . | . | . | 4% | -3%
COc1ccc(-c2nc3n(n2)C(c2ccccc2OC)C(C(=O)Nc2cccnc2)=C(C)N3)cc1 (configuration not stated) | . | . | . | . | 2% | 1%
O=C(O)Cc1sc(Nc2ccccc2)nc1-c1cccs1 | 14 | 16 | ? | 23µM* | -23% | -26%
Cc1ccc(CNC(=O)c2cc(C)nn2-c2ccccc2)cc1 | 5 | 22 | -18% | -14% | -1% | 0%
Cc1ccc(C(=O)c2oc3ccccc3c2NC(=O)c2cc(=O)c3cc(C)ccc3o2)cc1 | . | . | . | . | -5% | 2%
COc1ccc(C(=O)N2CCN(c3nc4cc(C)ccc4cc3C#N)CC2)c(OC)c1 | 13 | -59* | -7% | -2% | 12% | 1%
